# Results published in PubChem BioAssay AID431 (Sanford-Burnham Center for Chemical Genomics, 2006).
# The whole screen tested about 63,000 compounds, of which about 1,100 (1.7%) were called active. The sample holds actives, similar compounds and a random draw of the others, so the mix is not that of the screen.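 Rule for the calls: active = compounds whose percent cytotoxicity in the single-dose primary screen, scaled between solvent and toxic-drug controls, exceeds 50; inactive = the rest.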 Measured potencies and affinities stand elsewhere.
# Assay: viability loss of HPDE-C7K cells – cell-based, fluorescence, HTS, primary screen (AID 431);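 note: 0% = DMSO solvent wells and 100% = doxorubicin-treated wells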
# Conditions: HPDE-C7K KRASV12 cells, Alamar Blue viability, 48 h; at 10 µM; stronger effect = higher value
row,SMILES,cytotoxicity
1,CCOC(=O)c1c(C)oc2c1c(C=NCc1ccccn1)c(O)c1ccccc12,99.2% (active)
2,Cc1csc(NC(=O)C(Cc2ccccc2)n2cccc2)n1 (stereo unspecified),15% (inactive)
3,CCc1ncc(C(O)c2cccc(OC)c2OC)n1C (stereo unspecified),6.9% (inactive)
4,CC(C)C[C@H](N)c1nnc(S(=O)(=O)Cc2cccc(F)c2)o1,-7.4% (inactive)
5,O=c1cc(CN2CCN(c3ccc(F)cc3)CC2)nc2sccn12,-7.8% (inactive)
6,CC1Cc2ccccc2N1C(=O)c1cc2c(=O)n3ccccc3nc2n1C (stereo unspecified),3.6% (inactive)
7,O=C(Nc1ccccc1Cl)c1c(F)c(F)c(F)c(F)c1F,0.3% (inactive)
8,CN(C)c1ccc(-c2nn3c(-c4ccccc4Cl)nnc3s2)cc1,57.1% (active)
9,C=CCn1cnc2c(c1=O)c1nc3ccccc3nc1n2-c1ccc(C)cc1,13.4% (inactive)
10,CCOC(=O)Cc1csc(NC(=O)CSc2nnc(-c3ccc(C)cc3)o2)n1,-11.9% (inactive)
11,CCNC(=O)C1CC(=O)N(Cc2ccc3c(c2)OCO3)C(=Nc2ccc(F)cc2)S1 (stereo unspecified),62.1% (active)
12,COc1ccc(S(=O)(=O)N2CCN(c3ncnc4c(-c5ccccc5)nsc34)CC2)cc1,-20.8% (inactive)
13,CCN(CC)CCNC(=O)C1CCC(=O)N(c2ccc(OC)cc2)C1c1ccc(F)cc1 (stereo unspecified),5.4% (inactive)
14,N=c1cc(C2(O)CCCCC2)n2c(nc3ccccc32)s1,59% (active)
15,c1ccc(-c2ccc(-c3ccccn3)nn2)nc1,7.3% (inactive)
16,CCCOc1ccccc1C1CC(=O)NC2=C1C(=O)CCC2 (stereo unspecified),36.3% (inactive)
17,CCOC(=O)Cn1c(=O)n(C2CCCC2)c(=O)c2ccccc21,-5.4% (inactive)
18,CCN(Cc1ccccc1)S(=O)(=O)c1ccc(C(=O)Nc2nnc(C3CC3)o2)cc1,6.4% (inactive)
19,CCOc1ccc(S(=O)(=O)Nc2cc(Cl)ccc2O)cc1,64.5% (active)
20,COCCN1Cc2cccc(C(=O)Nc3cccc(OC)c3)c2C1=O,-3.5% (inactive)
21,Cc1ccc(Oc2ccc(NC(=O)c3ccco3)cc2)cc1,84.2% (active)
22,Cc1cccn2c(=O)c(C=Nc3ccccc3)c(NCc3ccco3)nc12,-13.4% (inactive)
23,CCOC(=O)CSC1=C(C#N)C(c2ccc(C)s2)CC(=O)N1 (stereo unspecified),49.2% (inactive)
24,O=C(NCc1ccc2c(c1)OCO2)c1cc2n(n1)C(C(F)(F)F)CC(c1ccc3c(c1)OCO3)N2 (stereo unspecified),21.6% (inactive)
25,CCOC(=O)c1csc(NC(=O)c2ccc(S(=O)(=O)N(C)C)cc2)n1,5.4% (inactive)
26,O=C(CSc1ncc(-c2ccccc2)nn1)NCc1ccco1,-13.8% (inactive)

row,SMILES,cytotoxicity
1,CN(CC(=O)Nc1ccc(C#N)cc1)Cc1ccc(Cl)cc1,2.8% (inactive)
2,O=C(NCc1ccco1)c1cccc2ccccc12,-9% (inactive)
3,CCc1nc(SCc2ccccn2)c2c(=O)n(C)c(=O)n(C)c2n1,-2.5% (inactive)
4,CCSc1nnc(NC(=O)c2cc(C)oc2C)s1,10.1% (inactive)
5,CC(=O)N1CCc2cc(C(=O)CN3CCN(c4cccc(Cl)c4)CC3)ccc21,-4% (inactive)
6,CCOC(=O)N1CCN(C(=O)CCc2nc3sc4c(c3c(=O)[nH]2)CCCC4)CC1,4.1% (inactive)
7,CS(=O)(=O)N1CCCC(c2nc(-c3ccc(S(=O)(=O)NCc4ccccc4)cc3)no2)C1 (stereo unspecified),-5.6% (inactive)
8,COc1cccc(NC(=O)NC2CCN(Cc3nnnn3Cc3ccc(F)cc3)CC2)c1,-3.4% (inactive)
9,O=c1[nH]c2cc3c(cc2cc1CN(CCc1ccccc1)Cc1nnnn1C1CCCC1)OCCO3,-11.1% (inactive)
10,COc1ccc(CN(Cc2ccccn2)C(=O)CN2C(=O)COc3ccccc32)cc1,-15.4% (inactive)
11,Cc1ccc(Cl)cc1N1CCN(S(=O)(=O)c2cccc(S(=O)(=O)N3CCCC3)c2)CC1,0.2% (inactive)
12,CSc1ccc(Cl)c(C(=O)OCC(=O)N2CCOCC2)c1,-13.8% (inactive)
13,O=C(CCN1CCCC1Cc1ccccc1)c1ccc2c(c1)OCCO2 (stereo unspecified),-15.3% (inactive)
14,O=C(CN(C1CCCCC1)S(=O)(=O)c1ccccc1)NCc1cccnc1,73.1% (active)
15,Cc1ccc(O)c(N=CC2=C(O)c3ccccc3C2=O)c1,52.6% (active)
16,O=C1c2ccccc2S(=O)(=O)N1Cc1nc2ccccc2s1,3.2% (inactive)
17,COc1cccc(-n2ccnc2SCC(=O)Nc2nccs2)c1,-7.9% (inactive)
18,COc1cc2c(=O)n(Cc3ccco3)c(=O)n(CC(=O)c3cccc(Br)c3)c2cc1OC,50% (active)
19,Cc1ccc(C)c(S(=O)(=O)C(C#N)c2nc3ccccc3nc2N2CCCC2)c1 (stereo unspecified),14.7% (inactive)
20,CC1CCN(S(=O)(=O)c2ccc(NC(=O)c3cccs3)cc2)CC1,15.7% (inactive)
21,COc1ccc(-c2nc(-c3cccs3)c(-c3cccs3)[nH]2)cc1O,76.5% (active)
22,COc1ccc(CNC(=O)c2cc(-n3cnnc3)ccc2Cl)cc1,-0.7% (inactive)
23,COC(=O)c1c(C)[nH]c(C(=O)C(C)Sc2nnc(-c3cc(OC)c(OC)c(OC)c3)o2)c1C (stereo unspecified),11.4% (inactive)
24,Cc1ccc(C(=O)CSC2=C(C#N)C(c3ccco3)C3=C(CC(C)(C)CC3=O)N2)cc1 (stereo unspecified),18.2% (inactive)
25,CCc1ccccc1N(C(=O)c1cccs1)C1C=CS(=O)(=O)C1 (stereo unspecified),-8.1% (inactive)
26,O=[n+]1cc(-c2ccc(F)cc2)n([O-])c2c1CCC2,-13.4% (inactive)

row,SMILES,cytotoxicity
1,CC(C)(C)c1ccc(C(=O)N2CCC(C(=O)NCC3CCCO3)CC2)cc1 (stereo unspecified),-1.9% (inactive)
2,CCOC(=O)C1CCCN(c2nc3ccccc3nc2C(C#N)C(=O)OC(C)C)C1 (stereo unspecified),-4.8% (inactive)
3,Oc1ccc(CNc2ccccc2F)c2cccnc12,5.5% (inactive)
4,Nc1nnnn1/N=C/C=C/c1ccccc1,-19.8% (inactive)
5,CCOC(=O)c1[nH]c(C)c(C(=O)Nc2ccccc2C)c1C,45.7% (inactive)
6,Cc1ccc(S(=O)(=O)c2c(N)n(/N=C/c3ccco3)c3nc4ccccc4nc23)cc1C,8.5% (inactive)
7,CC(=O)C1=C(C)NC(SCC(=O)c2ccc(F)cc2)=C(C#N)C1c1ccco1 (stereo unspecified),90.5% (active)
8,Cc1ccc(C2C3=C(CC(C)(C)CC3=O)Nc3n[nH]c(C)c32)cc1 (stereo unspecified),-5.7% (inactive)
9,CCn1c(SCC(=O)NCCc2ccc(F)cc2)nnc1-c1cccs1,4.9% (inactive)
10,CCc1cc(C(=O)Cc2cnn(-c3ccccc3)c2)c(O)cc1O,6.7% (inactive)
11,Cn1c(NC(=O)c2cccnc2)nc2ccccc21,0.4% (inactive)
12,COc1ccc(NS(=O)(=O)c2cc(C)ccc2NC(=O)c2cc(C)oc2C)cc1,69.4% (active)
13,O=C(CSc1nc(Nc2ccccc2)nc(N2CCOCC2)n1)Nc1ccc2c(c1)OCCO2,11.5% (inactive)
14,COc1ccc(CC(=O)Nc2c3c(nn2-c2cccc(C)c2C)CS(=O)C3)cc1OC (stereo unspecified),0.8% (inactive)
15,CCOc1ccc(C2=Nn3c(nnc3-c3ccccc3OC)SC2)cc1,66.6% (active)
16,CC1CCCCN1C(=O)CSc1nc(C2CC2)nc2c1cnn2-c1ccccc1 (stereo unspecified),1.1% (inactive)
17,COc1cccc(CNC(=O)C2CCN(Cc3cnn(-c4ccccc4)c3-n3cccc3)CC2)c1,5.5% (inactive)
18,Nc1nncn1C(=O)c1cccs1,9.5% (inactive)
19,CCS(=O)(=O)N1CCN(c2cccc(C)c2C)CC1,-2.5% (inactive)
20,O=C(OC(C(=O)NCC1CCCO1)c1ccccc1F)c1ccco1 (stereo unspecified),8.7% (inactive)
21,Cc1cc(C)c2nc(NC3=NCN(CCN4CCOCC4)CN3)nc(C)c2c1,-2% (inactive)
22,CCOC(=O)c1c(N)sc(C(=O)Nc2ccc3c(c2)OCO3)c1C,19.8% (inactive)
23,O=C(NCCCNC(=O)c1ccccn1)c1ccccn1,9.7% (inactive)
24,Cn1c(=O)c2[nH]cnc2n(-c2ccccc2)c1=O,-4.3% (inactive)
25,COc1cccc(C=NCCNC(=O)c2nonc2N)c1O,-2.1% (inactive)
26,CCOc1ccccc1C1CC(=O)NC2=C1C(=O)CCC2 (stereo unspecified),16.8% (inactive)

row,SMILES,cytotoxicity
1,CCN(CC)C(=O)c1csc(Nc2ccc(C)cc2)n1,-18.4% (inactive)
2,CCOC(=O)C1CCN(c2c(N(C)Cc3ccco3)c(=O)c2=O)CC1,11% (inactive)
3,CC(=O)OC[C@H]1O[C@@H](n2ccc(=O)[nH]c2=S)C(OC(C)=O)C1OC(C)=O (stereo partly specified),4.5% (inactive)
4,CSc1nc(N2CCOCC2)c2ccccc2n1,9.1% (inactive)
5,Cc1ccc2oc(-c3cccc(NC(=O)C4CCCO4)c3)nc2c1 (stereo unspecified),3.3% (inactive)
6,CC1CN(S(=O)(=O)c2ccc(C(=O)Nc3nnc(-c4ccc5c(c4)CCCC5)o3)cc2)CC(C)O1 (stereo unspecified),33.7% (inactive)
7,CCOC(=O)N1CCN(C(=O)c2c(O)c3cccc4c3n(c2=O)CC4)CC1,-3% (inactive)
8,CC(=O)OCCNc1cc(N2CCN(C)CC2)c2noc3c2c1C(=O)c1ccccc1-3,16.8% (inactive)
9,Cc1ccc(/C=c2\sc3nc(-c4ccccc4Br)nn3c2=O)o1,8.5% (inactive)
10,COC(=O)C(C)NS(=O)(=O)c1ccc(NC(C)=O)cc1 (stereo unspecified),-26.3% (inactive)
11,OCCOCCN1CCN(C(c2ccccc2)c2ccc(Cl)cc2)CC1 (stereo unspecified),26.4% (inactive)
12,COC(=O)c1ccc(/C(O)=C(\C#N)c2nc3ccccc3s2)cc1,52.1% (active)
13,Cc1nnc(SC(=O)N2c3ccccc3Sc3ccccc32)s1,-0.5% (inactive)
14,O=C1NC2(CCCC2)N=C1c1ccc(Cl)cc1,-2.2% (inactive)
15,COc1ccccc1C1CC(=O)Nc2cc3c(cc21)OCCO3 (stereo unspecified),63.8% (active)
16,CC(C)(CSc1nncn1N)NS(=O)(=O)c1ccc(Cl)cc1,0% (inactive)
17,COc1ccccc1NC(=O)N(CCN(C)C)Cc1cc2cc(C)ccc2[nH]c1=O,19.6% (inactive)
18,CCN1C(=O)CC(C(=O)Nc2ccc(F)cc2)SC1=Nc1cccc(OC)c1 (stereo unspecified),-9.1% (inactive)
19,CCOC(=O)c1c(NC(=O)CSc2nnc(CNc3ccc(F)cc3)o2)sc(C)c1C,-12.6% (inactive)
20,O=C1c2ccccc2C(=O)N1CCc1nc(-c2cccnc2)no1,-7.3% (inactive)
21,CCCc1cc(=O)n2[nH]c(-c3cc(OC)c(OC)c(OC)c3)nc2n1,-9.7% (inactive)
22,C=CCNC(=O)c1c(N)n(-c2ccc3c(c2)OCO3)c2nc3ccccc3nc12,-6.4% (inactive)
23,Cc1ccc2[nH]c3c(c2c1)CN(C(=O)CN1CCN(c2ccccc2)CC1)CC3,24.5% (inactive)
